# Rows were chosen to be rich in hits. Some 12% of all compounds tested hit in one or more screens of this group.
# ALDH1A1 inh = inhibitors of human aldehyde dehydrogenase 1A1; P00352; Purified ALDH1A1, NADH fluorescence, propionaldehyde substrate; Potency, µM (titrated, usually from 75.3 µM), without a hit: at the top dose activity, negative = inhibition, hits mostly inhibitors; 220,000 compounds, 7.3% hits; AID 1030; active = well fitted inhibition curve with a large enough effect, not every such curve was filed as active; inconclusive = small, poorly fitted or top-dose-only effect, or another doubt; inactive = no such curve, though single readings can be large or run the other way;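 also: plate controls were no enzyme wells and a reference inhibitor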
# Gal4-VP16 FLuc = inhibits Gal4-VP16 luciferase reporter, ROR gamma counter-screen; Drosophila S2 Gal4-VP16 UAS-luciferase, luminescence, 20 h; Potency, µM (top dose mostly 53.6 µM), without a hit: at the highest dose activity, negative = inhibition, most hits filed as inhibitors; 310,000 compounds, 3.5% hits;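 also: Gal4-VP16 expression switched on by copper sulfate through the metallothionein promoter; nearly all actives have a fitted effect of over 50% in size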
# Sfp inh = blocks B. subtilis Sfp PPTase activity. Potency, µM, without a hit: largest response in the series, negative = inhibition, usual class: inhibitors. Biochemical Sfp PPTase activity, qHTS. Q9F4F7. 310,000 compounds, 3.5% hits;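 also: the enzyme is Sfp with the accession as filed and its product quenches rhodamine fluorescence; 0% = enzyme reaction without inhibitor and -100% = no enzyme wells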
#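 Compounds were incubated with enzyme (final 15 nM) for 15 min at room temperature before substrate addition started the reaction. Fluorescence at 525 nm excitation, 598 nm emission was recorded immediately and after 30 minutes.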
# PLK1 PBD inh = inhibitors of human PLK1 polo-box domain binding. 360,000 compounds, 2.8% hits. AID 720504. P53350. Potency, µM, without a hit: max response, negative = inhibition, most hits filed as inhibitors. Plk1 PBD binding of FITC phosphopeptide, fluorescence polarization; also: series mostly up to about 57 µM; nearly all actives have a fitted effect of over 65% in size
# RORgamma inh = ROR gamma (mouse) transcription inhibition | P51450 | Drosophila S2 Gal4-RORgamma UAS-luciferase reporter, 20 h | Potency, µM (highest dose often 53.6 µM), without a hit: top-dose activity change, negative = inhibition, actives largely listed as inhibitors | 310,000 compounds, 5.4% hits | AID 2551; also: nearly all actives have a fitted effect of over 60% in size
# Target sequence (P51450 whole entry, looked up, the tested form may be a part): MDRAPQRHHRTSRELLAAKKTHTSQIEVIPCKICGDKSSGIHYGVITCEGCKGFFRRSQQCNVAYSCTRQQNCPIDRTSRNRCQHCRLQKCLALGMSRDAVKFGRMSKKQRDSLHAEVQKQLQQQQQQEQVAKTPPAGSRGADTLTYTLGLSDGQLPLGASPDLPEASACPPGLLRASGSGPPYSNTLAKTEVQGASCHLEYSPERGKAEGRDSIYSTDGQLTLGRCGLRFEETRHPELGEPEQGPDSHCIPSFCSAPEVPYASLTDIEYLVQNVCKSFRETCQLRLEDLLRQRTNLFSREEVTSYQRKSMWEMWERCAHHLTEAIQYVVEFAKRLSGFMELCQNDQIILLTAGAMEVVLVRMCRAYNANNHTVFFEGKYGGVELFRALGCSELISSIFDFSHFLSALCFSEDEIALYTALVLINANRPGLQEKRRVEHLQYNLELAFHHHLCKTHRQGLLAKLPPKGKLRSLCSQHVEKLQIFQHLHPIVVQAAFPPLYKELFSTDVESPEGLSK
#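 ROR gamma transcriptional activity was tracked as Gal4-UAS luciferase output in stably transfected Drosophila Schneider cells, with compound added 1 hr before 700 uM copper sulfate induction and a 20 hr ambient-temperature incubation.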
# An asterisk follows results filed as active; ? = inconclusive; / = not tested or not shown; [ ] = another dose, or the depositor's remark. Unless noted, calls follow the shape of the dose curve; as a rule, active = well fitted curve in the direction sought with a large enough effect; inconclusive = small, poorly fitted or top-dose-only effect, or another doubt; inactive = no such curve, though single readings can be large; an effect the other way counts as inactive or inconclusive. Unless noted, % is scaled to controls: 0 for no effect and ±100 for the full control effect; potency is read from the fitted curve at half-maximal effect.
SMILES,ALDH1A1 inh,Gal4-VP16 FLuc,Sfp inh,PLK1 PBD inh,RORgamma inh
O=C1CC(Sc2ncccn2)C(=O)N1c1ccccc1C(F)(F)F (stereo not drawn),20µM*,7.08µM*,-28.9%,?,4.47µM*
COc1ccccc1/C=C/c1nc2ccccc2c(=O)o1,/,/,/,-2.3%,/
CCSc1nc2ccccc2[nH]1,-0.4%,-5.6%,6.6%,-3.1%,17.9%
Cc1ccc(S(=O)(=O)CCSc2nc(C)cc(C)c2C#N)cc1,2µM*,5.0%,13.7%,0.7%,4.0%
CCc1nc2ccc(C(=O)Nc3cc(-c4ccccc4)ccc3OC)cn2c1N(C)Cc1nccs1,/,/,/,-10.4%,/
Cc1cccc(C(=O)NC(=S)Nc2ccccc2C(F)(F)F)c1,17.8µM*,5.62µM*,2.3%,2.1%,4.47µM*
CC(C)NC(=O)c1cc(-c2ccc(F)cc2OC(C)C)n[nH]1,/,/,/,-9.4%,/
COc1ccc2nc(NC(=O)c3ccc(NC(=O)C4CCCO4)cc3)sc2c1 (stereo not drawn),/,-17.4%,8.2%,-6.3%,-20.6%
CC1CCCC2(C1)NC(=S)N(c1ccccc1)N2 (stereo not drawn),?,-9.1%,50.1µM*,-5.0%,12.6µM*
Clc1ccc(CSc2ccc(-c3ccccn3)nn2)cc1,0.2%,?,28.2%,2.1%,-8.8%
O=C(NCCCCN1CCCC1)c1ccc(Cc2nc3ccccc3[nH]2)cc1,-15.3%,/,/,/,/
Cc1ccccc1NC(=S)C1=C(O)c2sccc2N(C)S1(=O)=O,?,?,56.2µM*,?,?
CC(=O)c1cnc(Nc2nc(C)c3ccc(C)cc3n2)nc1C,?,?,14.2%,-12.5%,?
CCOC(=O)C(=C1Nc2ccccc2N1)n1c(-c2cccnc2)nc2ccccc21,/,/,/,-5.3%,/
FC(F)(F)c1cccc(Oc2cc(C(F)(F)F)nc(-c3ccccn3)n2)c1,6.2%,6.1%,12.3%,-4.4%,-9.0%
COc1ccc(C(=O)NC(=S)Nc2ccccc2N2CCOCC2)cc1[N+](=O)[O-],7.08µM*,10µM*,-7.3%,-10.5%,6.31µM*
CCCCOc1ccc(-c2c(C(=O)Nc3ccccc3)c(C)[nH]c(=S)c2C#N)cc1,3.55µM*,3.0%,14.8%,-29.6%,-1.8%
CC(=O)Cc1nsc(NC(=O)c2cn(-c3ccccc3)nc2-c2ccc(Br)cc2)n1,14.9%,14.1µM*,3.6%,-8.2%,?
COC(=O)[C@@]12C[C@@H](CC(=O)NCc3ccc(C)o3)C(=O)N(Cc3ccccc3)C1=CCC(C)(C)C2,/,/,/,-15.0%,/
CC1(C)O[C@H]2[C@@H](c3[nH]nc4c(=O)[nH]c(=O)[nH]c34)OC[C@H]2O1,-6.7%[13.5 µM],/,/,/,/
CCCCn1c(N)c(N(CCC(C)C)C(=O)COC(=O)Cc2ccc(Cl)cc2)c(=O)[nH]c1=O,/,/,/,3.6%,/
Cc1ccnc(SCC(=O)c2ccc([N+](=O)[O-])cc2)n1,?,-7.1%,44.7µM*,-18.4%,-0.5%
COc1ccc(C2=C/C(=C\c3cccc(OC(C)=O)c3)C(=O)O2)cc1,25.1µM*,?,-77.1%,-12.9%,7.08µM*
COc1ccc(C2=CSC(/N=C/c3ccc(F)cc3)=NN2)cc1,13.0%,2.2%,28.2µM*,-26.6%,-43.1%
COc1cc(/C=C2\SC(=S)N(N3CCOCC3)C2=O)ccc1O,/,-16.3%,1.7%,?,25.4%
SMILES,ALDH1A1 inh,Gal4-VP16 FLuc,Sfp inh,PLK1 PBD inh,RORgamma inh
COc1ccc(CC(N)c2csc(Nc3nccc(C(F)(F)F)n3)n2)cc1 (stereo not drawn),/,/,/,3.0%,/
CC(=O)Nc1ccc(S(=O)(=O)NCc2ccncc2)cc1,0.8%,2µM*,-11.6%,-15.0%,7.08µM*
O=C(Cc1ccccc1)Nc1nc(=O)c2ccccc2s1,?,4.47µM*,?,-21.1%,?
COc1cc(NC(=S)NCCc2ccccc2)c(OC)cc1NC(=O)CC(C)C,-8.1%,?,-2.1%,-2.5%,10µM*
Cc1nnc(N/N=C/c2ccc(-c3ccc(Br)cc3)o2)n1N,7.94µM*,8.91µM*,56.2µM*,-21.7%,3.16µM*
CC1(C)C(=O)C=C[C@@]2(C)C1C=C[C@@]1(C)C2CC[C@@]2(C)C(c3ccoc3)OC(=O)C3OC312 (stereo partly drawn),-8.8%,6.3%,0.9%,/,7.08µM*
CCN(CC)c1nc(C)nc2c1sc(=S)n2C,-4.3%,20.6%,4.7%,-3.1%,-22.8%
Cc1cccc(NC(=S)N2CCCCCC2)c1C,/,?,12.2%,-2.0%,?
O=C(O)COc1ccccc1/C=N/n1c(C2CCCCC2)n[nH]c1=S,/,-7.6%,50.1µM*,?,-30.7%
O=C(Nc1ccc(Cl)cc1)c1ccc(OCC2CCCO2)cc1 (stereo not drawn),-1.0%,-0.3%,8.9%,-5.6%,9.9%
CCOC(=O)c1cc(C)sc1/N=C/C1C(=O)CC(C)(C)CC1=O,12.6µM*,-4.2%,0.2%,1.3%,17.9%
COc1ccc(-c2nnc(SCC(=O)Nc3cc(C)on3)o2)cc1,-1.1%,?,-15.0%,2.5%,11.2µM*
Cc1ccc(S(=O)(=O)N(C)C)cc1NC(=S)Nc1ccc2[nH]c(=O)[nH]c2c1,?,-1.8%,?,-23.4%,10.2%
CCc1nnc(N/N=C/c2ccc(N3CCC(C)CC3)c([N+](=O)[O-])c2)n1N,22.4µM*,?,70.8µM*,-1.4%,10µM*
CN1c2ccccc2C(O)=C(C(=S)Nc2ccccc2)S1(=O)=O,-4.8%,?,-7.4%,-23.9%,?
CC(NC(N)=O)C(=O)Nc1ccc(Cl)c(S(=O)(=O)Nc2ccc(Br)cc2)c1 (stereo not drawn),7.2%,3.16µM*,-13.0%,-5.1%,6.31µM*
CC(C)C[C@H](NC(=O)[C@@H]1CCCN1C(=O)[C@H](Cc1ccccc1)NC(=O)[C@H](C)NC(=O)[C@H](CCC(=O)O)NC(=O)[C@H](C)NC(=O)[C@H](CO)NC(=O)[C@H](CCC(=O)O)NC(=O)[C@H](CC(=O)O)NC(=O)[C@H](CCC(=O)O)NC(=O)[C@H](C)NC(=O)CNC(=O)[C@H](CC(N)=O)NC(=O)[C@@H]1CCCN1C(=O)[C@H](Cc1ccc(O)cc1)NC(=O)[C@@H](NC(=O)[C@H](CCCCN)NC(=O)[C@@H](NC(=O)[C@@H]1CCCN1C(=O)[C@@H](N)CCCNC(=N)N)C(C)C)C(C)C)C(=O)N[C@@H](CCC(=O)O)C(=O)N[C@@H](Cc1ccccc1)C(=O)O,/,1.9%,4.9%,/,-8.0%
CCOC(=O)c1ccc(N2C(=O)CC(Sc3ncccn3)C2=O)cc1 (stereo not drawn),/,?,-19.7%,-9.1%,?
S=c1[nH]nc(-c2cccs2)n1/N=C/c1c(Cl)cccc1Cl,15.8µM*,-26.2%,-59.5%,6.7µM*,11.2µM*
COc1ncc2nc(-c3ccc(F)cc3)c(=O)n(C3CC3)c2n1,?,-7.7%,24.3%,/,-24.9%
Cc1cccc(NC(=S)N=Nc2c(O)n(CN3CCOCC3)c3ccccc23)c1C,4.7%,1.12µM*,13.4%,-3.2%,0.708µM*
CCC(C)c1ccccc1NC(=O)COC(=O)c1ccc(C)c(NC(=O)c2ccco2)c1 (stereo not drawn),39.8µM*,-5.8%,12.9%,-2.1%,?
NS(=O)(=O)c1ccc(CCNC(=S)NC(=O)c2ccccc2Br)cc1,/,/,/,-1.3%,/
